This passage reports growth results from PubChem BioAssay (NCI).

Compounds without any hit were thinned out: in the full panel of roughly 83,000, 20% have a hit.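 Compound tested at a single concentration for 48 hours in 96-well plates; a percent growth value below 10 was scored as active.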 Unmarked numbers belong to inactive results. Active and inactive are the calls of the source.

Among the test systems are SR leukemia; RPMI-8226 leukemia; OVCAR-8 ovarian; OVCAR-5 ovarian; OVCAR-4 ovarian; SK-OV-3 ovarian; IGROV1 ovarian; OVCAR-3 ovarian; HS 578T breast; NCI/ADR-RES ovarian; T-47D breast; BT-549 breast; MDA-MB-435 melanoma; SW-620 colon; MCF7 breast; HCT-116 colon; HCC-2998 colon; KM12 colon; MDA-MB-468 breast.
What all share (assay): NCI-60 one-dose screen, 48 h (100 = growth as untreated, 0 = no growth, -100 = all killed)
Holding throughout (settings): 10 µM unless noted

Turning to `O=C(NN1C(=O)/C(=C/C=C/c2ccc([N+](=O)[O-])o2)SC1=S)c1ccccc1O`, the growth in the assay on SR leukemia is 3.37% (active); in the assay with RPMI-8226 leukemia it was -4.22% (active); with OVCAR-8 ovarian it was -68.2% (active); in the assay with OVCAR-5 ovarian, -98.8% (active); in the assay on OVCAR-4 ovarian, -100% (active); in the assay with SK-OV-3 ovarian, -9.85% (active). For the same molecule, the growth was -95.5% (active) in the assay on IGROV1 ovarian; -100% (active) with OVCAR-3 ovarian; -5.32% (active) in the assay with HS 578T breast; -0.0269% (active) with NCI/ADR-RES ovarian; -59.4% (active) in the assay with T-47D breast; -91.3% (active) with BT-549 breast. Also, the growth is -89.7% (active) in the assay on MDA-MB-435 melanoma; -69.5% (active) in the assay on SW-620 colon; -49.7% (active) with MCF7 breast; -68.5% (active) with HCT-116 colon; -97% (active) in the assay on HCC-2998 colon; -83.5% (active) in the assay with KM12 colon. In addition, the growth in the assay on MDA-MB-468 breast was -75.4% (active).
On to `COc1ccc2oc3c4[nH]c5ccccc5c4c4c(c3c2c1)C(=O)N(C(=O)OC(C)(C)C)C4=O`, for which the growth is -5.86% (active) with SR leukemia; -10.4% (active) in the assay on RPMI-8226 leukemia; -20.1% (active) with OVCAR-8 ovarian; 6.78% (active) in the assay on OVCAR-5 ovarian; -6.75% (active) with OVCAR-4 ovarian; -25.3% (active) in the assay with SK-OV-3 ovarian. The growth is -1.25% (active) in the assay with IGROV1 ovarian; -33.7% (active) in the assay with OVCAR-3 ovarian; -1.85% (active) with HS 578T breast; -17.9% (active) with NCI/ADR-RES ovarian; -7.22% (active) in the assay on T-47D breast; -44.2% (active) in the assay with BT-549 breast. Further, the growth is -26.4% (active) in the assay on MDA-MB-435 melanoma; 6.81% (active) with SW-620 colon; -25.9% (active) in the assay on MCF7 breast; 1.65% (active) in the assay with HCT-116 colon; 23.2% in the assay on HCC-2998 colon; -18.9% (active) in the assay on KM12 colon. Besides, the growth with MDA-MB-468 breast was -22.9% (active).
On to `C#CCOc1cc(N(CC)CC)ccc1C(C(=O)NC(C)(C)C)N(C(=O)C1CCc2cc(F)ccc2O1)c1ccccc1F` (centres undefined), for which the growth in the assay with SR leukemia was 16.3%; with RPMI-8226 leukemia, 18%; with OVCAR-8 ovarian it was 31.7%; in the assay on OVCAR-5 ovarian, 57.7%; with OVCAR-4 ovarian, 43.4%; in the assay with SK-OV-3 ovarian, 39.6%. Also, the growth was 54% in the assay with IGROV1 ovarian; 33.1% with OVCAR-3 ovarian; 68.7% in the assay on HS 578T breast; 42.5% in the assay with NCI/ADR-RES ovarian; 30.2% in the assay with T-47D breast; 40.3% with BT-549 breast. Moreover, the growth in the assay with MDA-MB-435 melanoma is 35.9%; in the assay with SW-620 colon, 42.1%; with MCF7 breast it was 16.6%; in the assay with HCT-116 colon, 20.5%; with HCC-2998 colon it was 73.2%; in the assay on KM12 colon it was 18.8%. Further, the growth in the assay with MDA-MB-468 breast is 25.5%.
Regarding `C#C[C@]1(O)CC[C@H]2[C@@H]3CC=C4c5sc(-c6ccc(O)c(O)c6)nc5CC[C@]4(C)[C@H]3CC[C@@]21C`, the growth with SR leukemia was -25.7% (active); in the assay on RPMI-8226 leukemia, -50.4% (active); in the assay with OVCAR-8 ovarian, -77.3% (active); with OVCAR-5 ovarian, -87% (active); in the assay with OVCAR-4 ovarian, -68.1% (active); with SK-OV-3 ovarian, -78.2% (active). The growth with IGROV1 ovarian was -67.4% (active); in the assay on OVCAR-3 ovarian it was -56.3% (active); in the assay on HS 578T breast, -32.6% (active); in the assay with NCI/ADR-RES ovarian, -27.2% (active); with T-47D breast, -25.7% (active); with BT-549 breast, -93.3% (active). Also, the growth in the assay with MDA-MB-435 melanoma was -62.3% (active); in the assay with SW-620 colon it was -76.6% (active); with MCF7 breast, -72.8% (active); in the assay with HCT-116 colon, -88.8% (active); in the assay on HCC-2998 colon, -83.9% (active); in the assay with KM12 colon it was -76.3% (active). Further, the growth with MDA-MB-468 breast was -71.7% (active).
With `C=CC[N+](C)(C)CCn1c2ccccc2c2nc3cc(C)c(C)cc3nc21`, the growth in the assay on SR leukemia is 85%; with RPMI-8226 leukemia it was 95.1%; with OVCAR-8 ovarian, 98.4%; in the assay with OVCAR-5 ovarian, 111%; with OVCAR-4 ovarian it was 95%; with SK-OV-3 ovarian, 96.7%. For the same molecule, the growth in the assay with IGROV1 ovarian was 42.6%; in the assay with OVCAR-3 ovarian, 96.4%; in the assay with HS 578T breast, 56.2%; in the assay with NCI/ADR-RES ovarian, 108%; with T-47D breast, 99.9%; in the assay on BT-549 breast it was 54.6%. Besides, the growth with MDA-MB-435 melanoma was 99.6%; with SW-620 colon, 94.6%; in the assay with MCF7 breast it was 80%; in the assay on HCT-116 colon it was 98.4%; in the assay on HCC-2998 colon, 96.2%; in the assay on KM12 colon it was 99%. Besides, the growth with MDA-MB-468 breast was -2.23% (active).
Consider `O=C(c1ccccc1)c1ccc2nc(-c3cccc(Cl)c3)[nH]c2c1`, for which the growth in the assay with SR leukemia was 117%; in the assay on RPMI-8226 leukemia, 114%; in the assay with OVCAR-8 ovarian, 103%; with OVCAR-5 ovarian, 107%; in the assay with OVCAR-4 ovarian, 114%; in the assay on SK-OV-3 ovarian, 99.9%. For the same molecule, the growth was 113% in the assay with IGROV1 ovarian; 116% in the assay on OVCAR-3 ovarian; 108% in the assay on HS 578T breast; 104% in the assay on NCI/ADR-RES ovarian; 98.6% in the assay on T-47D breast; 105% in the assay with BT-549 breast. Also, the growth with MDA-MB-435 melanoma is 106%; in the assay on SW-620 colon, 108%; in the assay on MCF7 breast it was 105%; with HCT-116 colon, 103%; with HCC-2998 colon it was 110%; in the assay on KM12 colon, 108%. The growth with MDA-MB-468 breast was 105%.
